# In the supplement of paper PMC8728848:
# The full list was thinned out, with the strongest signals kept by preference.
# B1: SSR2 (Sclerotium rolfsii) (protein)
# chain: MVYKITVRVYQTNPDAFFHPVEKTVWKYANGGTWSITDDQHVLTMGGSGTSGTLRFHADNGESFTATFGVHNYKRWCDIVTNLAADETGMVINQQYYSQKNREEARERQLSNYQVKNAKGRNFQIVYTEAEGNDLHANLIIG
# Columns and labels:
# Assay in all cases: glycan array binding signal (z-score within array); higher = stronger binding
# Conditions in all cases: glycan notation: IUPAC condensed, linker removed
# [1] = biological target: Fuc(a1-2)Gal(b1-3)GalNAc(b1-4)[Neu5Ac(a2-3)]Gal(b1-4)Glc
# How it was run: (§1)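 Glycan array data came from 3228 arrays in the Consortium for Functional Glycomics database, and only arrays with an available protein sequence were kept. Glycan names were put into IUPAC-condensed notation, and columns mapping to the same glycan were averaged. The binding signal is a within-array Z-score, averaged across arrays of one protein sequence run at different concentrations or buffers and across linkers. A negative Z-score can be read as non-binding.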
# [2] = biological target: Fuc(a1-2)Gal(b1-4)GlcNAc(b1-3)Gal(b1-4)GlcNAc(b1-2)Man(a1-3)[Fuc(a1-2)Gal(b1-4)GlcNAc(b1-3)Gal(b1-4)GlcNAc(b1-2)Man(a1-6)]Man(b1-4)GlcNAc(b1-4)GlcNAc
# How it was run: as §1
# [3] = biological target: Fuc(a1-2)Gal(b1-4)[Fuc(a1-3)]GlcNAc(b1-3)Gal(b1-4)[Fuc(a1-3)]GlcNAc(b1-3)Gal(b1-4)[Fuc(a1-3)]GlcNAc
# How it was run: as §1
# [4] = biological target: Fuc(a1-2)[Gal(a1-3)]Gal(b1-4)GlcNAc(b1-3)GalNAc
# How it was run: as §1
# [5] = biological target: Fuc(a1-2)[Gal(a1-3)]Gal(b1-4)GlcNAc(b1-3)[Fuc(a1-2)[Gal(a1-3)]Gal(b1-4)GlcNAc(b1-6)]GalNAc
# How it was run: as §1
# [6] = biological target: Fuc(a1-2)[GalNAc(a1-3)]Gal(b1-4)GlcNAc(b1-2)Man
# How it was run: as §1
# [7] = biological target: Fuc(a1-2)[GalNAc(a1-3)]Gal(b1-4)GlcNAc(b1-6)GalNAc
# How it was run: as §1
# [8] = biological target: Fuc(a1-3)[Gal3S(b1-4)]GlcNAc6S
# How it was run: as §1
# [9] = biological target: Fuc(b1-3)GlcNAc
# How it was run: as §1
# [10] = biological target: Gal(a1-3)Gal(b1-4)GlcNAc
# How it was run: as §1
# [11] = biological target: Gal(a1-4)Gal(b1-4)GlcNAc(b1-3)Gal(b1-4)Glc
# How it was run: as §1
# [12] = biological target: Gal(b1-3)GalNAc(a1-3)[Fuc(a1-2)]Gal(b1-4)Glc
# How it was run: as §1
# [13] = biological target: Gal(b1-3)GalNAc(a1-3)[Fuc(a1-2)]Gal(b1-4)GlcNAc
# How it was run: as §1
# [14] = biological target: Gal(b1-3)GlcNAc(a1-3)Gal(b1-4)GlcNAc
# How it was run: as §1
# [15] = biological target: Gal(b1-3)GlcNAc(b1-2)[Gal(b1-3)GlcNAc(b1-6)]Man(a1-6)[Gal(b1-3)GlcNAc(b1-2)Man(a1-3)]Man(b1-4)GlcNAc(b1-4)GlcNAc
# How it was run: as §1
# [16] = biological target: Gal(b1-3)[Fuc(a1-4)]GlcNAc(b1-2)Man
# How it was run: as §1
# [17] = biological target: Gal(b1-3)[Fuc(a1-4)]GlcNAc(b1-3)Gal(b1-3)[Fuc(a1-4)]GlcNAc
# How it was run: as §1
# [18] = biological target: Gal(b1-4)Gal
# How it was run: as §1
# [19] = biological target: Gal(b1-4)GalNAc(a1-3)[Fuc(a1-2)]Gal(b1-4)GlcNAc
# How it was run: as §1
# [20] = biological target: Gal(b1-4)GlcNAc(b1-2)Man(a1-3)[Gal(b1-4)GlcNAc(b1-2)Man(a1-6)][GlcNAc(b1-4)]Man(b1-4)GlcNAc(b1-4)[Fuc(a1-6)]GlcNAc
# How it was run: as §1
# [21] = biological target: Gal(b1-4)GlcNAc(b1-2)Man(a1-3)[GlcNAc(b1-4)][Gal(b1-4)GlcNAc(b1-2)Man(a1-6)]Man(b1-4)GlcNAc(b1-4)GlcNAc
# How it was run: as §1
# [22] = biological target: Gal(b1-4)GlcNAc(b1-2)Man(a1-6)[GlcNAc(b1-2)Man(a1-3)]Man(b1-4)GlcNAc(b1-4)GlcNAc
# How it was run: as §1
# [23] = biological target: Gal(b1-4)GlcNAc(b1-2)[Gal(b1-4)GlcNAc(b1-6)]Man(a1-6)[GlcNAc(b1-4)][Gal(b1-4)GlcNAc(b1-2)[Gal(b1-4)GlcNAc(b1-4)]Man(a1-3)]Man(b1-4)GlcNAc(b1-4)[Fuc(a1-6)]GlcNAc
# How it was run: as §1
# [24] = biological target: Gal(b1-4)GlcNAc(b1-3)Gal(b1-4)GlcNAc(b1-2)[Gal(b1-4)GlcNAc(b1-3)Gal(b1-4)GlcNAc(b1-6)]Man(a1-6)[Gal(b1-4)GlcNAc(b1-3)Gal(b1-4)GlcNAc(b1-2)Man(a1-3)]Man(b1-4)GlcNAc(b1-4)[Fuc(a1-6)]GlcNAc
# How it was run: as §1
# [25] = biological target: Gal(b1-4)GlcNAc(b1-3)GalNAc
# How it was run: as §1
# [26] = biological target: Gal3S(b1-3)GalNAc
# How it was run: as §1
# [27] = biological target: Gal4S(b1-4)GlcNAc
# How it was run: as §1
# [28] = biological target: Gal6P(b1-4)GlcNAc
# How it was run: as §1
# [29] = biological target: GalNAc(b1-4)GlcNAc6S
# How it was run: as §1
binder,measurement,setting,value
B1,glycan array binding signal (z-score),[1],-0.282
same,glycan array binding signal (z-score),[2],-0.273
same,glycan array binding signal (z-score),[3],-0.294
same,glycan array binding signal (z-score),[4],-0.285
same,glycan array binding signal (z-score),[5],-0.277
same,glycan array binding signal (z-score),[6],-0.275
same,glycan array binding signal (z-score),[7],-0.297
same,glycan array binding signal (z-score),[8],-0.279
same,glycan array binding signal (z-score),[9],-0.269
same,glycan array binding signal (z-score),[10],-0.292
same,glycan array binding signal (z-score),[11],-0.285
same,glycan array binding signal (z-score),[12],3.93
same,glycan array binding signal (z-score),[13],2.96
same,glycan array binding signal (z-score),[14],-0.278
same,glycan array binding signal (z-score),[15],-0.286
same,glycan array binding signal (z-score),[16],-0.286
same,glycan array binding signal (z-score),[17],-0.272
same,glycan array binding signal (z-score),[18],-0.288
same,glycan array binding signal (z-score),[19],-0.279
same,glycan array binding signal (z-score),[20],-0.287
same,glycan array binding signal (z-score),[21],-0.259
same,glycan array binding signal (z-score),[22],3.34
same,glycan array binding signal (z-score),[23],-0.266
same,glycan array binding signal (z-score),[24],-0.229
same,glycan array binding signal (z-score),[25],-0.281
same,glycan array binding signal (z-score),[26],4.27
same,glycan array binding signal (z-score),[27],-0.297
same,glycan array binding signal (z-score),[28],-0.287
same,glycan array binding signal (z-score),[29],-0.294
